# LmPK inhibitor = qHTS Assay for Inhibitors of Leishmania Mexicana Pyruvate Kinase (LmPK); Q27686; purified LmPK, Kinase-Glo ATP luminescence, 1 h; Potency, µM (titrated, usually from 57.5 µM), for inactives: at the highest dose activity change, negative = inhibition, hits mostly inhibitors; actives 0.37% (n = 290,000); AID 1721, 2009; also: potency is read from the fitted curve at half-maximal effect; % is scaled to controls: 0 for no effect and ±100 for the full control effect
# Target sequence (Q27686 whole entry, looked up): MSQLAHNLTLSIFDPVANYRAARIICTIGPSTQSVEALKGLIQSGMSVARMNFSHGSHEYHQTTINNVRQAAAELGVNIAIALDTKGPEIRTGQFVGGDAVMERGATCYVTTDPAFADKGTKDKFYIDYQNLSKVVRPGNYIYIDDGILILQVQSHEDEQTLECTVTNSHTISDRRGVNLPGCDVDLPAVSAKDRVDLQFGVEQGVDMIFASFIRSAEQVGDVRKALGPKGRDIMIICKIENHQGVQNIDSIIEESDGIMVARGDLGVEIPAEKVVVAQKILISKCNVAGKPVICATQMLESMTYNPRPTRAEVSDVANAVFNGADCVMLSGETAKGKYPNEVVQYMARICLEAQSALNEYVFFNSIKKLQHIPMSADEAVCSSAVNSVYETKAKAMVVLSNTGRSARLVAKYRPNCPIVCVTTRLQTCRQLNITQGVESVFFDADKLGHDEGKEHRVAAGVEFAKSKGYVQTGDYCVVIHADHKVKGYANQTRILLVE
#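 Pyruvate kinase activity monitored as ATP production (luciferase luminescence). Conditions: 0.1 nM enzyme, 0.5 mM PEP, 0.1 mM ADP, 1 h, RT; normalized against uninhibited and no-enzyme wells.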
# Pf growth 96h = Primary qHTS for delayed death inhibitors of the malarial parasite plastid, 96 hour incubation; P. falciparum luciferase reporter growth, 96 h; Potency, µM (top dose mostly 28.7 µM), for inactives: at the highest dose activity change, negative = inhibition, hits mostly inhibitors; actives 6.9% (n = 320,000); also: potency is read from the fitted curve at half-maximal effect; % is scaled to controls: 0 for no effect and ±100 for the full control effect
#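 96 h incubation, 37 C, 5% CO2, of luciferase-reporter P. falciparum-infected RBCs (2% hematocrit, 0.05% parasitemia final) with test compounds; endpoint luminescence.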
# Cycloheximide cs = Cycloheximide Counterscreen for Small Molecule Inhibitors of Shiga Toxin | cell reporter, cycloheximide protein synthesis inhibition counterscreen | max response, % | actives 12% (n = 300,000); in the data active = max response mostly above about 13%, no sharp cut-off; inactive = mostly below about 14%; also: read at 38.3 µM for the half of the compounds with a filed dose; 0% is about no effect
# Pf growth 48h = Primary qHTS for delayed death inhibitors of the malarial parasite plastid, 48 hour incubation. P. falciparum luciferase growth in erythrocytes, 48 h. Potency, µM (series often up to 28.7 µM), inactives show top-dose activity change, negative = inhibition, most hits filed as inhibitors. actives 5.9% (n = 310,000); also: potency is read from the fitted curve at half-maximal effect; % is scaled to controls: 0 for no effect and ±100 for the full control effect
#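 Luciferase-expressing parasites in RBCs, 2% Hct / 0.1% parasitemia final; RPMI 1640 + 0.5% Albumax; 37 C, 5% CO2, one generation; luminescence read-out, lower signal = inhibition.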
# Shiga inhibitor = A qHTS for Small Molecule Inhibitors of Shiga Toxin; Vero cells, Shiga toxin protein synthesis inhibition reporter; inhibition, % at 38.7 µM; actives 9.2% (n = 290,000); in the data active = inhibition mostly above about 28%, no sharp cut-off; inactive = mostly below about 43%; also: 0% is about no effect
# * hit, by the source's call; i = inactive; u = inconclusive; x = not tested or not shown; [ ] = another dose, or the depositor's remark. A selection: hits, their analogues and other compounds. The true share with any hit is near 22%. Unless noted, calls follow the shape of the dose curve; as a rule, active = well fitted inhibition curve with a large enough effect; inconclusive = small, poorly fitted or top-dose-only effect, or another doubt; inactive = no such curve, though single readings can be large or run the other way.
SMILES,LmPK inhibitor,Pf growth 96h,Cycloheximide cs,Pf growth 48h,Shiga inhibitor
CC(C)CCOP(=O)(c1ccc(N(C)C)cc1)C(O)c1ccccc1F (stereo not drawn),1%,u,-3,2.9µM*,-26
Cc1ccc(-c2noc(C3CCCN(C(=O)c4ccc(F)cc4F)C3)n2)cc1 (stereo not drawn),1%,u,15*,-24%,17
Cc1ccc(S(=O)(=O)CC(=O)c2cc(C)c(O)c(C)c2)cc1,5%,1%,5,25%,2
NNC(=O)c1cccc(COc2ccccc2Br)c1,-5%,i,81*,383%,100*
O=C1NC(=O)/C(=C\c2ccc(Br)o2)S1,2%,5%,23*,31%,20*
Cc1ccc(NC(=O)CN2C(=O)NC(Cc3ccccc3)C2=O)c(Br)c1 (stereo not drawn),0%,-5%,-5,-10%,-23
Cc1ccc(NS(=O)(=O)c2ccc(Cl)c(C(=O)Nc3cccc(C(=O)O)c3)c2)cc1,-4%,u,-2,-6%,-4
Clc1ccc(SCc2cn3ccccc3n2)cc1,-1%,173%,37*,175%,54*
Cn1c(SCC(=O)Nc2nccs2)nnc1C1CC1,6%,-42%,2,48%,-4
O=C(Nc1nc(-c2cc3ccccc3oc2=O)cs1)c1ccc(Br)o1,2%,-1%[5.75 µM],15,-1%,71
c1ccc(CCc2nn3c(C4COc5ccccc5O4)nnc3s2)cc1 (stereo not drawn),4%,26%,24*,6%,35*
O=C(Nc1ccc(O)c2c(=O)cc(-c3ccccc3Cl)oc12)c1cccs1,7%,u,-8,-23%,-2
O=C(Oc1c(Cl)cc(Cl)c2ccccc12)N1CCCC1,0%,u,-3,u,-14
COc1ccc(CNC(=O)N2CCc3ccccc3C2)cc1,-1%,34%,16*,44%,58*
Cc1ccccc1C1c2[nH]c3ccccc3c2C[C@H]2C(=O)N(C3CC3)CC(=O)N12 (stereo partly drawn),0%,3.7µM*,-4,12µM*,2
Cc1cccc2cc(CNCC3CCCO3)c(Cl)nc12 (stereo not drawn),0%,88%,9,18%,4
CN(C)c1ccc(N2C(=O)CSC2=S)cc1,-5%,5.2µM*,19*,8%,62*
CNC(=O)c1c(NC(=O)C2=COCCO2)sc2c1CCN(C(=O)OC)C2,x,-24%,x,-9%,x
OC(COc1ccccc1)CN1CCOCC1 (stereo not drawn),-9%,12µM*,-1,-15%,9
CC1CCCN(C(=O)c2ccc(COc3ccccc3Br)cc2)C1 (stereo not drawn),8%,u,9.1*,x,15
O=C(CN1CCN(c2ccccc2O)CC1)Nc1cc([N+](=O)[O-])ccc1Cl,2%,u,-1,9.3µM*,-1
Cc1ccsc1/C=N/n1c(-c2ccccn2)n[nH]c1=S,7%,47%,10,38%,13
O=c1[nH]ccc2c(S(=O)(=O)N3CCCNCC3)cccc12,x,x,-5,x,-5
O=C(NC1=NCCS1)c1ccc(Cl)c(S(=O)(=O)N2CCc3ccccc32)c1,7%,u,-2,u,11
CN(C)C=NC(=O)c1cc(C(=O)c2ccc(Cl)cc2Cl)c[nH]1,-1%,4%,16,27%,28
SMILES,LmPK inhibitor,Pf growth 96h,Cycloheximide cs,Pf growth 48h,Shiga inhibitor
CCOC(=O)c1c(-c2ccccc2)cn2c(C)cc(C)nc12,-14%,58%,35*,73%,71*
Cc1cc(NC(=O)NC(C)(C(F)(F)F)C(F)(F)F)no1,-3%,9%,-2,18%,-14
COC(=O)c1ccc(SCc2cnc(Cl)s2)cc1,4%,7%,30*,30%,130*
O=C1CSC2(N1)C1CC3CC(C1)CC2C3 (stereo not drawn),-4%,6%,-2,-17%,-12
Cc1c(C(=O)N(CCc2ccccc2)Cc2ccccc2)cccc1[N+](=O)[O-],-4%,u,5,u,36
O=[N+]([O-])c1ccc(N2CCN(c3ccccc3O)CC2)cc1,-4%,21%,-1,28%,-3
CC(=O)Nc1c(C(=O)c2ccc(F)cc2)oc2ccccc12,6%,-9%,-5,14%,-11
CCN(c1cccc(C)c1)S(=O)(=O)c1ccc2c(c1)N(C(C)=O)CCS2,-11%,9%,-2,-17%,-11

# Bioassay records: PubChem BioAssay, National Center for Advancing Translational Sciences (NCATS)
